Activity calls are given as the source filed them. No rule for the calls is given here.
Target: Pantothenate synthetase (Mycobacterium tuberculosis (strain ATCC 25618 / H37Rv)) (UniProt P9WIL5)
Assay: Coupled enzyme confirmation of inhibitors against recombinant Mtb PanC (AID 375);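 also: 0% = full reaction with vehicle and 100% = no enzyme background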
Details: coupled enzyme assay; at 10 µM, active compounds read high

Chain of Pantothenate synthetase (Mycobacterium tuberculosis (strain ATCC 25618 / H37Rv)) (P9WIL5 whole entry, looked up): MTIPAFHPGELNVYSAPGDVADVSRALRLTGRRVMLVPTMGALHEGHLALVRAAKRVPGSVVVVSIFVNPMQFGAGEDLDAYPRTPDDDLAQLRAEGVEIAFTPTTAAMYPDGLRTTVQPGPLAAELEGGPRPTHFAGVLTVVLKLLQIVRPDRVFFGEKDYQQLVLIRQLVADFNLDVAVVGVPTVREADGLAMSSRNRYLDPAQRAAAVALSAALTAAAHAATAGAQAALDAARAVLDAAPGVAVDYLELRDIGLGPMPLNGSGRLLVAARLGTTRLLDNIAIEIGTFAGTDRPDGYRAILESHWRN

| Structure (SMILES) | inhibition |
| --- | --- |
| CC(C)n1c(CN2CCN(C)CC2)nc2c1c(=O)n(C)c(=O)n2C | 0% (inactive) |
| O=C(Nc1cccc2ncccc12)c1ccc2c(c1)OCCO2 | 0% (inactive) |
| COc1cc(C(=O)OC(C)CN2CCCC2)cc(OC)c1OC (stereo not given) | 4% (inactive) |
| NC(=O)CSc1nnc(-c2cnccn2)n1-c1ccccc1 | 0% (inactive) |
| O=C1CC(N2CCN(C3CCc4ccccc4C3)CC2)C(=O)N1c1ccccc1 (stereo not given) | 0% (inactive) |
| Cc1ccc(C)c(N2CCN(S(=O)(=O)c3ccc4c(c3)OCCO4)CC2)c1 | 4% (inactive) |
| CCS(=O)(=O)N1CCCC(C(=O)NCc2ccccc2Cl)C1 (stereo not given) | 2% (inactive) |
| O=C(C1CCN(c2nnc(-n3cccc3)s2)CC1)N1CCc2ccccc2C1 | 0% (inactive) |
| O=C1CC(c2ccco2)=Nc2ccccc2N1 | 6% (inactive) |
| Cc1nnc(SCC(=O)N2c3ccccc3CC2C)s1 (stereo not given) | 0% (inactive) |
| Cc1cccc(N2CCN(C(=O)CCn3c(=S)[nH]c4cc5c(cc4c3=O)OCO5)CC2C)c1 (stereo not given) | 9% (inactive) |
| CN(C)CCOc1ccccc1Cc1ccccc1 | 0% (inactive) |
| COc1ccccc1-c1nc2n(n1)C(c1cccs1)C(C(=O)Nc1cccnc1)=C(C)N2 (stereo not given) | 0% (inactive) |
| Cc1ccc(S(=O)(=O)NCCCNC(=O)N2CCOCC2)cc1 | 0% (inactive) |
| O=C(Cc1cccs1)NCc1ccc(F)cc1 | 0% (inactive) |
| CCOC(=O)Nc1c(O)ccc2oc(C)c(-c3ccccc3)c12 | 0% (inactive) |
| COc1ccc(-n2c(=O)cc(N3CCN(Cc4ccccc4)CC3)[nH]c2=O)cc1 | 0% (inactive) |
| O=S(=O)(Nc1nc2ccccc2nc1NCc1ccco1)c1cccs1 | 2% (inactive) |
| O=S(=O)(c1ccccc1)c1nc(-c2ccco2)oc1NCCCN1CCOCC1 | 0% (inactive) |
| c1cncc(-c2nnc(SCCSc3nnc(-c4cccnc4)o3)o2)c1 | 0% (inactive) |

| Structure (SMILES) | inhibition |
| --- | --- |
| CC(c1ccco1)N(C(=O)COc1ccc(Cl)cc1Cl)c1ccccn1 (stereo not given) | 4% (inactive) |
| Cc1nn(C(=O)c2cc3sccc3[nH]2)c(C)c1C | 0% (inactive) |
| C/C(=C(\C#N)C(=O)NCCCN1CCOCC1)N(C)C | 0% (inactive) |
| C=CCc1ccccc1OCC(O)CN1CCN(Cc2ccc3c(c2)OCO3)CC1 (stereo not given) | 5% (inactive) |
| Cc1ccc(-c2ccc(/C=N/n3cnnc3)o2)cc1Cl | 11% (inactive) |
| CN=C1CC(C)(C)CC(=O)/C1=C(/O)CCC(=O)NC | 0% (inactive) |
| Cc1[nH]c2ccccc2c(=O)c1CN1CCCCC1 | 0% (inactive) |
| CCCCOc1ccc(C(=O)Nc2ccc(N3CCN(C(C)=O)CC3)cc2)cc1 | 0% (inactive) |
| Cc1ncoc1C(=O)Nc1cccc(Cl)c1C | 1% (inactive) |
| O=C(CNS(=O)(=O)c1ccc(Br)s1)N1CCCC1 | 0% (inactive) |
| O=C(O)COc1ccc2occ(C(=O)c3ccccc3)c2c1 | 0% (inactive) |
| CC(C)(C)NC(=O)COC(=O)c1ccc(O)cc1 | 0% (inactive) |
| Cc1nc2ccc(NC(=O)N3CCOCC3)cc2s1 | 4% (inactive) |
| Cc1cccc(C)c1OCc1nnc(SCC(=O)Nc2ccccc2F)o1 | 0% (inactive) |
| CCCOc1ccc(NC2=CC(=O)CC(C)(C)C2)cc1 | 0% (inactive) |
| COC(=O)c1cc(Br)ccc1-c1ccc(/C=N/n2nnnc2N)o1 | 7% (inactive) |
| Cc1ccc(S(=O)(=O)NCC2CCC(C(=O)NCCCN3CCOCC3)CC2)cc1 (stereo not given) | 0% (inactive) |
| COC(=O)c1[nH]c(C)c(/C(O)=C2\C(=O)C(=O)N(CCN(C)C)C2c2ccccc2OC)c1C (stereo not given) | 1% (inactive) |
| O=C(C(c1ccccc1)c1ccccc1)N1CCN(Cc2ccccn2)CC1 | 0% (inactive) |
| COc1ccc(-c2nc(C#N)c(N3CCOCC3)o2)cc1OC | 0% (inactive) |
